Compounds with a hit are over-represented: about 12% of the library has one in this group of screens.
Sfp inh: qHTS Assay for Inhibitors of Bacillus subtilis Sfp phosphopantetheinyl transferase (PPTase); Potency, µM, usual class: inhibitors; Biochemical Sfp PPTase activity, qHTS; 4'-phosphopantetheinyl transferase ffp (Bacillus subtilis), Q9F4F7; 310,000 compounds, 3.5% hits;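 further: the enzyme is Sfp with the accession as filed and its product quenches rhodamine fluorescence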
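Buffer: 50 mM Hepes-Na pH 7.6, 10 mM MgCl2, 0.01% Nonidet P-40, 0.01% BSA. Enzyme 15 nM, pre-exposed to compound 15 min; substrates then added and fluorescence change tracked over 30 min.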
JMJD2A Tudor: qHTS Assay for Inhibitors of JMJD2A-Tudor Domain. Lysine-specific demethylase 4A (Homo sapiens), O75164. AlphaScreen JMJD2A-Tudor / H3K4me3 peptide binding. Potency, µM (highest dose often 114 µM), actives largely listed as inhibitors. 390,000 compounds, 4.4% hits; further: nearly all actives have a fitted effect of over 50% in size
G9a block: qHTS Assay for Inhibitors of Histone Lysine Methyltransferase G9a; 350,000 compounds, 8.8% hits; G9a H3K9 monomethylation, AlphaScreen, 2 h; Potency, µM (doses to about 102 µM), actives largely listed as inhibitors; AID 504332, 2011; Histone-lysine N-methyltransferase EHMT2 (Homo sapiens), Q96KQ7; further: nearly all actives have a fitted effect of over 75% in size
Target sequence (Q96KQ7 913-1193 limits assumed): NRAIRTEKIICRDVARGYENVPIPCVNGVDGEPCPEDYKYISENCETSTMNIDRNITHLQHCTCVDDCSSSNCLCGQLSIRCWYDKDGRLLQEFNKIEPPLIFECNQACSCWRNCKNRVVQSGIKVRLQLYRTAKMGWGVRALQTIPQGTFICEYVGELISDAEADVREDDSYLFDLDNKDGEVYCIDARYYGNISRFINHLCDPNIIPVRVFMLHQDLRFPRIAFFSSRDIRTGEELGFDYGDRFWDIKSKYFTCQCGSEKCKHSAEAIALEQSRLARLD
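Signal arises when biotinylated H3K9 peptide, once monomethylated, bridges streptavidin donor and antibody-captured acceptor beads. Enzyme at 20 nM was preincubated 15 min with test compounds; peptide 500 nM and SAM 20 uM then reacted for 2 h.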
BAZ2B inh: qHTS Assay for Inhibitors of BAZ2B | Bromodomain adjacent to zinc finger domain protein 2B (Homo sapiens), Q9UIF8 | AlphaScreen BAZ2B-H3K14Ac peptide displacement | 360,000 compounds, 4.4% hits | AID 504333, 2011 | Potency, µM (doses to about 114 µM), most hits filed as inhibitors; further: nearly all actives have a fitted effect of over 60% in size
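In this displacement format the biotinylated H3(5-23) peptide acetylated at Lys14 serves as ligand at 50 nM, with BAZ2B at 50 nM in PBS pH 7.4 containing 0.01% Tween-20. Donor and acceptor beads are 10 ug/mL final.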
HP1b chromo inh: HTS for Inhibitors of HP1-beta Chromodomain Interactions with Methylated Histone Tails; AlphaScreen HP1-beta / biotin-H3K9me3 peptide binding; Potency, µM (top dose mostly 114 µM), usual class: inhibitors; 390,000 compounds, 0.56% hits; AID 540317, 2011; further: nearly all actives have a fitted effect of over 70% in size
Target sequence (P83916 whole entry, looked up): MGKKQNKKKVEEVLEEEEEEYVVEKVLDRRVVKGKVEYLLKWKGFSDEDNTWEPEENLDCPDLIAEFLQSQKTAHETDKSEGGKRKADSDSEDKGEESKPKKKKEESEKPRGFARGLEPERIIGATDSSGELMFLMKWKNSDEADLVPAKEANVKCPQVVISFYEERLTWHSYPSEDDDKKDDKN
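AlphaScreen: HP1-beta (50 nM) preformed 30 min with biotin-H3(1-18)K9me3 peptide (50 nM) in PBS pH 7.4, 0.01% Tween-20. Compound added for 30 min at RT, then streptavidin donor/nickel chelate acceptor beads (10 ug/mL) for 30 min.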
Each line names hits and unclear results; the compound was inactive in the other large screens. The call rests on the fitted dose curve; in most records, active means well fitted curve in the direction sought with a large enough effect; inconclusive means small, poorly fitted or top-dose-only effect, or another doubt; inactive means no such curve, though single readings can be large; an effect the other way counts as inactive or inconclusive.

CC1=NN(c2ccccc2)C(=O)/C1=C\C=C1\N(C)c2ccccc2C1(C)C	JMJD2A Tudor 56.2µM, G9a block 14.1µM, BAZ2B inh 10µM, HP1b chromo inh 31.6µM
NCCC(=O)O	none (no result: JMJD2A Tudor, BAZ2B inh, HP1b chromo inh)
N#C/C(=C\c1c[nH]c2ccccc12)C(=O)NC1CC1	none (no result: G9a block)
Cc1csc(=O)n1CCC(=O)OCC(=O)NNC(=O)c1ccc(Cl)cc1	G9a block 45µM (no result: Sfp inh)
CC(NC(=O)c1ccccc1F)C(=O)O (centres undefined)	none
O=[N+]([O-])c1ccc(O)c(/C=N/Nc2nn[nH]n2)c1	JMJD2A Tudor 10µM, BAZ2B inh 6.3µM
COc1cc(SC)ccc1C(=O)N1CCN(c2ccccc2)CC1	none
Cc1nn(-c2ccccn2)c2c1C(c1c(F)cccc1Cl)C1=C(N2)c2ccccc2C1=O (centres undefined)	G9a block inconclusive, BAZ2B inh 8.91µM (no result: JMJD2A Tudor, HP1b chromo inh)
Cc1noc(C)c1CSc1nc2ccccc2s1	none
CC1CCCN(CCOc2ccc3ccccc3c2Br)C1 (centres undefined)	Sfp inh 16µM, JMJD2A Tudor inconclusive, G9a block inconclusive, BAZ2B inh 22µM, HP1b chromo inh inconclusive
CC(=O)C1=C(c2ccccc2)NC(=O)NC1c1ccccc1 (centres undefined)	none (no result: G9a block)
O=C(O)C(CCCCN1C(=O)c2ccccc2C1=O)N1C(=O)c2ccccc2C1=O (centres undefined)	G9a block inconclusive, BAZ2B inh 89µM
O=C(CCCc1c[nH]c2ccccc12)Nc1ccc2ccccc2c1	JMJD2A Tudor inconclusive, G9a block inconclusive, BAZ2B inh inconclusive
Cc1cc(C(=O)CCl)c(C)n1Cc1ccco1	JMJD2A Tudor inconclusive, BAZ2B inh inconclusive, HP1b chromo inh inconclusive
CCC(=O)NNC(=O)CCC(=O)Nc1ccc(C)cc1C	none
O=C1CCc2cc(NS(=O)(=O)c3ccc([N+](=O)[O-])cc3)cc3c2N1CC3	G9a block 44.7µM (no result: Sfp inh)
Cc1ccc2sc(N(Cc3cccnc3)C(=O)Cc3ccccc3)nc2c1C	none (no result: Sfp inh)
Cc1cccc(NC(=O)CSc2cc(C(=O)c3nccn3C)c3ccccc3n2)c1	JMJD2A Tudor inconclusive, G9a block 12.6µM
O=[N+]([O-])c1ccc(O)c(/C=N/n2cnnc2)c1	G9a block 45µM
Cc1ccc(C(=O)CSc2nc3c([nH]2)c(=O)n(C)c(=O)n3C)cc1	G9a block 40µM
CCN(CC)S(=O)(=O)c1ccc(OC(C)C)c(NC(=O)c2c3c(nc4ccccc24)CCN(Cc2ccccc2)C3)c1	none
Cc1ccc(C)c(S(=O)(=O)N2CCN(C(=O)c3ccc(C)s3)CC2)c1	none
Cc1ccc(C(=O)C(C)N2C(=O)NC(C)(c3ccccc3)C2=O)cc1 (centres undefined)	none
Cc1noc(/C=C/N(C)C)c1S(=O)(=O)N1CCCC(C(=O)Nc2ccc3c(c2)OCO3)C1 (centres undefined)	JMJD2A Tudor inconclusive, G9a block inconclusive
CS(=O)(=O)c1ccc(C(=O)N2CCc3ccccc3C2)cc1	none (no result: BAZ2B inh)
CCOC(=O)Cn1nc(-c2ccccc2)c2cnc3ccc(C)cc3c21	G9a block 56.2µM
COC(=O)[C@H](Cc1ccccc1)NC(=O)O[C@@H]1C(=O)c2cc(Br)ccc2O[C@H]1c1ccc2c(c1)OCO2	none (no result: JMJD2A Tudor, G9a block, BAZ2B inh, HP1b chromo inh)
CC1(C)c2ccccc2N2CC(=O)NC21/C=C/c1ccco1 (centres undefined)	Sfp inh 3.2µM, G9a block 32µM, BAZ2B inh inconclusive
Cc1ccc(C(=O)OCc2nnc(-c3ccccc3)o2)o1	JMJD2A Tudor 89µM
CC(=O)N/N=C/c1cc(C(C)(C)C)cc(/C=N/NC(C)=O)c1O	none

Screening data from PubChem.
